Results filed as inconclusive are left out. Calls of active or inactive are those of the source.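 The calls were made as follows, unless noted: active = viability at or below 30% in both replicate assays; inconclusive = viability at or below 30% in just one of the two assays; inactive = the rest.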
Columns and labels:
[1] = SK-BR-3 cell growth inhibitors, pilot screen, 24 h, human (AID 572;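 active = viability at or below 10% of carrier control in both of two separate runs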;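 also: compound exposure lasted between 18 and 24 h rather than exactly 24 h; 100% = carrier-treated control wells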); conditions: SK-BR-3 viability, CellTiter-Glo luminescence, at 10 µM, stronger effect = lower value
[2] = HUVEC growth inhibition – cell-based, human, primary screen (AID 575); conditions: HUVEC proliferation, CellTiter-Glo luminescence, 72 h; at 10 µM; stronger effect = lower value;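 also: 100% = median of untreated cell wells with 0.1% DMSO on each plate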
[3] = growth inhibitors of H69AR lung tumor, primary screen, human, duplicate replicates (AID 580;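 active = viability at or under a set limit in both replicates, limit being median viability minus 3 SD, cut at about 48% in these data, passing the limit was not always enough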;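 also: 100% = mean luminescence of untreated wells and 0% = no signal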); conditions: H69AR lung tumor cells viability, ATP luminescence, 72 h; at 10 µM; stronger effect = lower value
[4] = reversal of MRP1-mediated doxorubicin resistance, pilot screen, H69AR cells, doxorubicin co-treatment (AID 601;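 active = viability loss from added drug above about 55%, and viability with drug at most 40%, in both replicates, limit read from the data, passing the limit was not always enough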); conditions: CellTiter-Glo, 72 h, at 10 µM; for differential viability (reversal): stronger effect = higher value
[5] = 384-well plate pilot, post-Golgi transport modulator project, inhibition of yeast transport mutant growth (AID 636; in the data active = inhibition above about 31%); conditions: absorbance 615 nm, about 18 h, stronger effect = higher value
[6] = growth suppression of yeast trafficking mutant, preliminary HTS, modulators of trafficking downstream of Golgi apparatus project, 1536-format plate, OD 615 nm (AID 637; in the data active = inhibition above about 30%); conditions: yeast transport mutant growth, absorbance 615 nm, 18 h; stronger effect = higher value
[7] = OD615 S. cerevisiae growth inhibition, permissive medium, pilot counter-assay, permissive growth control for S. cerevisiae lifespan shortening project (AID 705;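 active = growth inhibition above 25% in both replicates, a cutoff set 3 SD above the mean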); conditions: OD615, 24 h, at 10 µM, stronger effect = higher value
[8] = Restrictive medium S. cerevisiae growth inhibition, OD615, pilot screen of yeast lifespan reduction project, restrictive growth control (AID 706;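 active = growth inhibition above a set limit, 3 SD over mean compound inhibition, in both replicates, cut at about 43% in these data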;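 also: modified DeaD lifespan yeast strain shifted to restrictive glucose medium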); conditions: OD615, 48 h, at 10 µM, stronger effect = higher value
[9] = viability gain of MRP-1-high H69AR cells under doxorubicin, pilot screen, MRP-1 activator project, CellTiter-Glo, duplicate (AID 807;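 active = viability increase at or above a cutoff of the median across tested compounds plus 3 SD, cut at about 8.5% in these data, passing the limit was not always enough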;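 also: compound pretreatment 18-22 h then 72 h combined with doxorubicin; 0% = doxorubicin alone and 100% = vehicle without doxorubicin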); conditions: H69AR viability with doxorubicin, CellTiter-Glo luminescence; at 10 µM; stronger effect = higher value
[10] = growth suppression of beta-catenin knockout HCT116, pilot screen, human colon tumor cells (AID 823;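 active = cell viability at or below a set limit in both duplicate runs, the limit being the all-compound median minus 4 SD, cut at about 23% in these data, passing the limit was not always enough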;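 also: 0% = wells killed by 20 µM Hyamine and 100% = untreated DMSO cell wells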); conditions: CellTiter-Glo, 60 h, at 10 µM, stronger effect = lower value
[11] = growth suppression of PTEN-deleted HCT116, pilot screen, cell-based, HCT116 clonal line, CellTiter-Glo (AID 824;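 active = viability at or below 27.92% in each of two runs, the all-compound median minus 4 SD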;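 also: 0% = 20 µM Hyamine control and 100% = vehicle cell control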); conditions: 60 h, at 10 µM, stronger effect = lower value
[12] = inhibitors of the yeast RAM network, pilot screen, dse1pr::URA3 reporter, 5-FOA selection (AID 869;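 active = inhibition over a set limit, the all-compound mean plus 3 SD, in both replicate runs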;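 also: 0% = DMSO wells with no growth and 100% = 10 µM 1-NA-PP1 with full growth; RAM network block rescues cells from 5-FOA so hits raise OD615 growth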); conditions: S. cerevisiae dse1pr::URA3 5-FOA growth, OD615, 2 d; at 10 µM; stronger effect = higher value; strain carries analog-sensitive mutant Cbk1 kinase
[13] = H69AR cells + 2 uM doxorubicin, measured here: viability with 2 uM doxorubicin, stronger effect = lower value
[14] = H69AR cells, compound alone cytotoxicity

Structure (SMILES)	viability [1]	viability [2]	viability [3]	differential viability (reversal) ([4]; H69AR cells + 2 uM doxorubicin)	viability [4, 13]	viability [4, 14]	inhibition [5]	inhibition [6]	growth inhibition [7]	growth inhibition [8]	viability increase [9]	viability [10]	viability [11]	inhibition [12]
COc1ccc(-n2ncc3c(NCc4cccs4)ncnc32)cc1	120% (inactive)	90.5% (inactive)	73.3% (inactive)	17.6% (inactive)	55.8%	73.3%	-6.71% (inactive)	-1.64% (inactive)						
NS(=O)(=O)c1cc2c(cc1Cl)NC(CSCc1ccccc1)=NS2(=O)=O	115% (inactive)	89.2% (inactive)	92.6% (inactive)	2.97% (inactive)	89.6%	92.6%	-4.29% (inactive)	0.67% (inactive)						
N#Cc1c(N2CCCC2)nc(N)c2c(N)nc(N3CCCC3)cc12	82% (inactive)	68.2% (inactive)		-29% (inactive)	75.2%	46.3%	-0.13% (inactive)	-2.3% (inactive)						
CN/C=C1\C(=O)C(C)(C)Oc2ccc3ccc(=O)oc3c21	112% (inactive)	91.5% (inactive)	87.9% (inactive)	0.24% (inactive)	87.7%	87.9%	-6.53% (inactive)	0.18% (inactive)						
COc1cc(/C=C/C(=O)CC(=O)/C=C/c2ccc(O)c(OC)c2)ccc1O	116% (inactive)	56.8% (inactive)		1.03% (inactive)	2.06%	3.09%	-2.34% (inactive)	3.5% (inactive)						
CCOC(=O)c1ccccc1NC1c2ccccc2C(=O)N1C1CCN(C(=O)OCC)CC1 (configuration not stated)	126% (inactive)	76.2% (inactive)	80.5% (inactive)	37.6% (inactive)	42.9%	80.5%	-4.13% (inactive)	-3.17% (inactive)	3.84% (inactive)	4.88% (inactive)	-7.16% (inactive)	50.3% (inactive)	46.2% (inactive)	1.9% (inactive)
CC1(C)Cc2c(C#N)c(SCCC#N)nc(N3CCOCC3)c2CS1	83% (inactive)	86.6% (inactive)	84.2% (inactive)				-3.42% (inactive)	-4.84% (inactive)						
CCCNC(=O)c1cc(-c2ccco2)on1	77% (inactive)	88.3% (inactive)	97.4% (inactive)				-1.87% (inactive)	2.73% (inactive)						
CCCCC(=O)O[C@H]1CC[C@H]2[C@@H]3CCc4cc(O)ccc4[C@H]3CC[C@]12C	82% (inactive)	1.94% (active)		13.5% (inactive)	6.17%	19.7%	4.81% (inactive)	8.33% (inactive)						
CC[C@]1(O)CC2CN(CCc3c([nH]c4ccccc34)[C@@](C(=O)OC)(c3cc4c(cc3OC)N(C=O)[C@H]3[C@@](O)(C(=O)OC)[C@H](OC(C)=O)[C@]5(CC)C=CCN6CC[C@]43[C@@H]65)C2)C1 (some centres not stated)	104% (inactive)	34.6% (inactive)		-27% (inactive)	53.5%	26.5%	-0.91% (inactive)	-3.67% (inactive)						
O=C(Nc1nnc(SCC(=O)N2CCCCC2)s1)C1CCCCC1	81% (inactive)	103% (inactive)	101% (inactive)	12.6% (inactive)	88.8%	101%	-2.13% (inactive)	0.73% (inactive)						
CCCCCCCCCCCCCCCC(O)C(N)CO (configuration not stated)	60% (inactive)	2.65% (active)		-0.02% (inactive)	1.44%	1.42%								
Cc1[nH]nc(-c2ccc(O)c(C)c2O)c1-c1cnn(-c2ccccc2)c1	93% (inactive)	85.4% (inactive)	94.2% (inactive)	12% (inactive)	82.1%	94.2%	-4.52% (inactive)	-3.27% (inactive)						
Cn1c(=O)[nH]c(=O)c2c1nc(Br)n2CCCSc1nc2ccccc2o1	89% (inactive)	36.2% (inactive)	23.8% (active)	-9.42% (inactive)	33.3%	23.8%	-4.13% (inactive)	-4.55% (inactive)						
O=C(COC(=O)c1cc(S(=O)(=O)N2CCOCC2)cs1)c1ccccc1	115% (inactive)	93.3% (inactive)	99.9% (inactive)	16.3% (inactive)	83.5%	99.9%	-3.64% (inactive)	-1.97% (inactive)						
CCOC(=O)N1CCC(n2c(SCC(=O)NCc3ccco3)nc3ccsc3c2=O)CC1	81% (inactive)	88.3% (inactive)	78.5% (inactive)				-3.55% (inactive)	2.67% (inactive)						
C1CCC(C(CC2CCCCN2)C2CCCCC2)CC1 (configuration not stated)	2% (active)	2.58% (active)		0.29% (inactive)	1.26%	1.55%								
CCOC(=O)N(C)c1ccc(C(O)(C(F)(F)F)C(F)(F)F)cc1	92% (inactive)	91.7% (inactive)	102% (inactive)	5.16% (inactive)	97.1%	102%	1.76% (inactive)	-6.55% (inactive)						
NS(=O)(=O)c1cc2c(cc1Cl)NC=NS2(=O)=O	104% (inactive)	93.9% (inactive)	100% (inactive)	4.17% (inactive)	95.9%	100%	0.13% (inactive)	1% (inactive)						
CCCCN1CN(S(=O)(=O)c2cccs2)c2nc3ccccc3nc21	97% (inactive)	109% (inactive)	83.7% (inactive)	-5.09% (inactive)	88.8%	83.7%	-10.1% (inactive)	-4.18% (inactive)						
COc1ccc(C)cc1-n1c(N)c(C#N)c(C#N)c1-c1ccc(OC)c(OC)c1OC	97% (inactive)	68.7% (inactive)	72.9% (inactive)				-3.51% (inactive)	-1.31% (inactive)						
Cc1cc(C(=O)CSc2nnc(-c3ccccc3)n2C)c(C)n1C	83% (inactive)	107% (inactive)	95.5% (inactive)	-3% (inactive)	98.5%	95.5%	1.78% (inactive)	0.73% (inactive)						
CC(=O)[C@@]1(O)CC[C@H]2[C@@H]3C[C@H](C)C4=CC(=O)CC[C@]4(C)[C@H]3CC[C@@]21C	106% (inactive)	73.9% (inactive)		-15.6% (inactive)	18%	2.32%	-1.43% (inactive)	-2.67% (inactive)						

Reference: PubChem BioAssay
